Source: PubChem BioAssay AID2014 (Sanford-Burnham Center for Chemical Genomics, 2009)
In all, about 290,000 compounds went through this assay and about 3,000 (1%) were called active. The rule behind the calls is not given here. The sample as a whole holds a higher share of actives than the screen did.

Target: Polyadenylate-binding protein 1 (Homo sapiens) (UniProt P11940)
Test: blockers of PABP interaction with poly(A) – biochemical, fluorescence polarization, uHTS, primary screen (AID 2014);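 note: calls also rest on retests at 20 µM and on dose response follow-up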
Conditions: PABP-poly(A) RNA binding, stronger effect = higher value

Chain of Polyadenylate-binding protein 1 (Homo sapiens) (P11940 whole entry, looked up): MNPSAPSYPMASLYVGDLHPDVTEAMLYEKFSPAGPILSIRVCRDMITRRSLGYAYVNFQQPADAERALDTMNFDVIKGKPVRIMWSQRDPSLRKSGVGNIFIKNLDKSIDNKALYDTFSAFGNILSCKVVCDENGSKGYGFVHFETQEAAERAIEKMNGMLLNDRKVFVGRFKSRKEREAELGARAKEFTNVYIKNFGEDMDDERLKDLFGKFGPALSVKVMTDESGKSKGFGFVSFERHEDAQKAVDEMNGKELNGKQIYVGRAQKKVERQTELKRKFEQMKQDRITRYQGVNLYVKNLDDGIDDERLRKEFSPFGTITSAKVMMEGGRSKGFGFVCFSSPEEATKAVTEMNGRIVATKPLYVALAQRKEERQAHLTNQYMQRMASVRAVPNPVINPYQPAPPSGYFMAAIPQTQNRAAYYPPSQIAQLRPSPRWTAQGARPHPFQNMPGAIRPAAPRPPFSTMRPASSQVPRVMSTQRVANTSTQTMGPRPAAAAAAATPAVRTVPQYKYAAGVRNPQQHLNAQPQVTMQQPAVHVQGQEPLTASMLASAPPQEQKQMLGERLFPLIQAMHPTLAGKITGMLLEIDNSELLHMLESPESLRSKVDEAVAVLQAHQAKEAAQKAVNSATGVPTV

Structure (SMILES) | inhibition (at 35 µM) | inhibition (confirmation repeats, at 20 µM) [%]
CN=C1S/C(=C\c2ccc(Sc3ccc(Cl)cc3)o2)C(=O)N1C | -5.7% (inactive) | –
N#CC1=C(N)Oc2c(sc3ccccc23)C1c1ccco1 (stereo not drawn) | 86.3% (active) | –
NC(=O)c1c(NC(=O)c2ccccc2)sc2c1CCCC2 | 3.6% (inactive) | –
Cc1cc(C)c2nc(NC(=O)C3CCCO3)sc2c1 (stereo not drawn) | -13.4% (inactive) | –
CN1/C(=C\C(=O)c2cccnc2Cl)C(C)(C)c2ccccc21 | -4.7% (inactive) | –
O=C(c1ccco1)N1CCN(Cc2cccc(C(F)(F)F)c2)CC1 | 6.5% (inactive) | –
Cc1nnc(N(Cc2ccco2)C(=O)c2ccno2)s1 | 68.4% (active) | –
O=C(c1ccc(S(=O)(=O)N2CCOCC2)cc1)N1CCN(c2ccccc2)CC1 | 3.8% (inactive) | –
S=C(NCCc1ccccc1)N1CCn2cccc2C1c1ccncc1 (stereo not drawn) | 6.4% (inactive) | –
CC1(OC(=O)CCc2ccccc2)C(=O)C=C2C=C(c3ccc(C#N)cc3)N(CCc3ccccn3)C=C2C1=O (stereo not drawn) | 26.9% (inactive) | –
CC1CSc2nnc(CCc3ccccc3)n21 (stereo not drawn) | -2.9% (inactive) | –
O=C(Nc1cccnc1Cl)c1cc(-c2ccccc2O)on1 | -6.2% (inactive) | –
COc1ccc(NS(=O)(=O)c2ccc(F)cc2F)cn1 | 70.3% (active) | –
CCC1S/C(=N/N=C/c2ccco2)NC1=O (stereo not drawn) | -11% (inactive) | –
CCn1cc(C(=O)N2CC(C)CC(C)C2)c(=O)c2cc(S(=O)(=O)N3CCCC3)ccc21 (stereo not drawn) | -11.3% (inactive) | –
COc1ccc(CCNC(=O)c2ccccc2OCc2ccccc2)cc1 | -3.4% (inactive) | –
NS(=O)(=O)c1cccc(NC(=O)CC23CC4CC(CC(Br)(C4)C2)C3)c1 | -11.5% (inactive) | –
Cc1cc(=O)oc(C)c1C(=O)NCCN(C)Cc1ccccc1 | -13.8% (inactive) | –
Nc1ccc(S(=O)(=O)NC(=O)c2ccccc2)cc1 | 50.5% (active) | 72.5
O=C(N/N=C/c1ccc([N+](=O)[O-])o1)c1cccc(S(=O)(=O)N2CCOCC2)c1 | -5% (inactive) | 12.9
CCc1cccc(C)c1NC(=O)CSc1nnc(-c2ccco2)n1N | -0.1% (inactive) | –
CN=C1S/C(=C\c2c(OC)cc(OC)cc2OC)C(=O)N1C | 8.5% (inactive) | –
COc1ccc2c(C)c(CCC(=O)NC3CC3)c(=O)oc2c1C | 11.8% (inactive) | –
CCn1nnnc1SCC(=O)Nc1ccc(N(C)C)cc1 | 1.4% (inactive) | –
Cc1cc2ccccn2c1C(=O)c1cccc(F)c1 | 2.5% (inactive) | –

Structure (SMILES) | inhibition (at 35 µM) | inhibition (confirmation repeats, at 20 µM) [%]
Cc1cc(/C=C2\SC(=O)N(C)C2=O)c(C)n1-c1cccc(C(=O)O)c1 | 67.4% (active) | –
Cc1nc(N)nc(SCc2ccc([N+](=O)[O-])cc2)c1N | 7.3% (inactive) | –
COc1ccc(N2CCN(C(=O)c3ccccc3NC(=O)C3=C(C)OCCS3)CC2)cc1 | -6.5% (inactive) | –
COCCn1c(SCC(=O)Nc2nc(C)cs2)nnc1C(C)C | 2.9% (inactive) | –
CN(C(=O)c1c(Cl)cnn1C)C12CC3CC(CC(C3)C1)C2 | 86.8% (active) | 75
Cc1cc(C)c(C#N)c(SCc2[nH]nc3c2C(c2ccccc2)C(C#N)=C(N)O3)n1 (stereo not drawn) | -7.3% (inactive) | –
Cc1ccsc1-c1cc(C(=O)O)c2c(ccc3ccccc32)n1 | 20.2% (inactive) | –
C[n+]1ccc(C(=O)NCc2ccccc2)cc1 | 64.2% (active) | 92.7
O=C(CN(c1ccc2c(c1)OCCO2)S(=O)(=O)c1ccccc1)Nc1ccc2c(c1)OCO2 | -3.5% (inactive) | –
Cc1[nH]c2ccccc2c1C(=O)CN1CCCC(C)C1 (stereo not drawn) | 8.2% (inactive) | –
Cc1ccccc1NC(=O)CN1C(=O)N/C(=C\c2cccn2-c2cccc(C(=O)O)c2)C1=O | 82.4% (inactive) | 24.9
CCOC(=O)C1(CCOc2ccccc2)CCN(Cc2cc(OC)cc(OC)c2)CC1 | 10.8% (inactive) | –
COc1cccc(NC(=O)CSc2nnc(Cc3ccc(OC)c(OC)c3)o2)c1 | 14.4% (inactive) | –
COc1ccc2oc(=O)cc(CN3CCOCC3)c2c1 | 10.8% (inactive) | –
O=C(NCc1ccccn1)c1cc(Br)ccc1Cl | 0.7% (inactive) | –
CN(C(=O)c1ccno1)c1nnc(-c2cccnc2)s1 | 12% (inactive) | –
O=C1OCC2=C1C(c1ccccc1)CC(=O)N2c1cccc(F)c1 (stereo not drawn) | 68% (active) | 65.5
COc1ccc(C(CNC(=O)c2cc3c(s2)CCCC3)N2CCOCC2)cc1 (stereo not drawn) | 11.9% (inactive) | –
COc1ccc(CNC(=O)CN(Cc2ccccc2Cl)C(=O)c2csnn2)cc1 | 4.9% (inactive) | –
COC(=O)c1cnn2c(C(F)(F)F)cc(-c3ccco3)nc12 | 23.9% (inactive) | –
Cc1cc(C)c2c(-c3ccc(F)cc3)c(C#N)c(=O)n(C)c2n1 | -5.1% (inactive) | –
Cc1cccc(NC(=O)/C(=C\c2ccco2)NC(=O)c2ccccc2)c1 | 52.1% (active) | –
S=C(NCc1cccs1)Nc1ccc(Cl)cc1 | -4.3% (inactive) | –
COc1ccccc1NC(=O)Nc1nnc(Cc2ccc(F)cc2)s1 | -15% (inactive) | –
Nc1nnn(CC(=O)N/N=C/c2ccc(O)cc2)n1 | 15.3% (inactive) | –

Structure (SMILES) | inhibition (at 35 µM) | inhibition (confirmation repeats, at 20 µM) [%]
COc1cc(NC(=O)c2ccc(-c3csc(C)n3)cc2)c(OC)cc1Cl | 7.9% (inactive) | –
CC(NC(=O)COc1cccnc1[N+](=O)[O-])c1ccc(Cl)cc1Cl (stereo not drawn) | 0.4% (inactive) | –
C/C=C(/C)C(=O)OC1Cc2c(ccc3ccc(=O)oc23)OC1(C)C (stereo not drawn) | 5.5% (inactive) | –
CCN(CC)c1ccc(/C=N/NC(=O)c2cnccn2)c(O)c1 | -7.1% (inactive) | –
O=C1CCCC(O)=C1N=Nc1ccc(S(=O)(=O)N2CCOCC2)cc1 | 14.4% (inactive) | –
CCc1c(C)nc2cc(-c3cccs3)[nH]n2c1=O | 3.2% (inactive) | –
O=C(CCc1c[nH]c2ccccc12)NCCOc1ccccc1 | 3.3% (inactive) | –
Cc1cc(C)cc(NC(=O)CCN2C(=O)c3ccccc3C2=O)c1 | 0.7% (inactive) | –
O=C(CNC(=O)c1ccccc1F)c1ccc(Br)cc1 | 0.1% (inactive) | –
CCOc1cnc(C(=O)NNC(=O)c2ccccc2Br)o1 | 12.8% (active) | 95.2
CS(=O)(=O)NCc1ccc(C(=O)NCc2ccccc2)cc1 | 48.1% (inactive) | –
CCSc1nc(O)c(C(c2cccc(OC)c2)c2c(O)nc(SCC)[nH]c2=O)c(=O)[nH]1 | 8.4% (inactive) | –
O=S1(=O)CCN(Cc2ccccc2Cl)CC1 | 33.1% (active) | 64.5
CCN(CC)c1ccc(/C=N/Nc2nc(C)cc(=O)[nH]2)cc1 | -2.5% (inactive) | –
COc1cccc(C2Nc3cccc4cccc(c34)N2)c1 | 25.6% (active) | 72.2
Cn1c2ccccc2c(=O)c2c(=O)n(Cc3ccco3)c(COc3ccccc3)nc21 | 1.9% (active) | 54.5
O=C(/C=C/c1ccc([N+](=O)[O-])o1)NNC(=O)c1ccc(F)cc1 | 8.2% (inactive) | –
CC(C)(C)OC(=O)NC(Cc1ccccc1)C(=O)NC(CSC1CCCCO1)C(=O)NN (stereo not drawn) | 1.1% (inactive) | –
COc1ccccc1-c1noc(CSc2nc(C)cc(=O)[nH]2)n1 | 56.6% (active) | –
Cc1cc(C)c(C(N)=O)c(Cl)n1 | 74.6% (active) | 79.1
Cc1cc(O)c(C(=O)/C=C/c2c(F)c(F)c(F)c(F)c2F)c(=O)o1 | -2.1% (inactive) | –
COc1ccc(NS(=O)(=O)c2cc(NC(=O)C3CCCCC3)ccc2N2CCOCC2)cc1 | 67.6% (active) | 92.5
Cc1ccnc(N2C(=O)c3ccc([N+](=O)[O-])cc3C2=O)c1 | 47.5% (inactive) | –
Nc1nc(SCC(=O)Nc2cc(C(F)(F)F)ccc2Cl)[nH]c(=O)c1NC(=O)c1ccco1 | 2.8% (inactive) | –
O=C(COC(=O)CCC(=O)c1cccs1)NCc1ccco1 | 35.9% (inactive) | 32.9

Structure (SMILES) | inhibition (at 35 µM) | inhibition (confirmation repeats, at 20 µM) [%]
Cc1ccc2c(c1)N(CC(=O)N1CCOCC1)C(=O)CO2 | 2.5% (inactive) | –
CCCn1c(C)cc(/C=C(\C#N)C(=O)OCC(=O)Nc2cc(OC)c(OC)c(OC)c2)c1C | -0.7% (inactive) | –
O=C(CCCN1C(=O)/C(=C/c2ccccc2)SC1=S)Nc1ccc(O)cc1 | -7.7% (inactive) | –
CCOC(=O)C1=C(CCc2ccccc2)NC(=O)NC1c1ccc2ccccc2c1 (stereo not drawn) | -1% (inactive) | –
Cc1cc([N+](=O)[O-])ccc1NC(=O)C1CCCO1 (stereo not drawn) | -5.5% (inactive) | –
CC(=O)N1c2ccc(S(=O)(=O)NCCC(=O)N(C)C3CCCCC3)cc2CC1C (stereo not drawn) | 3.5% (inactive) | –
Cc1cccc(N2CCN(C(C)C(=O)N3CCc4ccccc43)CC2)c1C (stereo not drawn) | -1.2% (inactive) | –
Cc1ccc(NC(=O)CCN2C(=O)c3ccccc3C2=O)cc1C | -7.2% (inactive) | –
COC(=O)c1cccc(N(C(=O)CNC(=O)c2cccs2)C(C(=O)NCC2CCCO2)c2ccc(OC)c(OC)c2)c1 (stereo not drawn) | 1% (inactive) | –
CCCCCCc1cc2cc(-c3nnc(-c4ccccc4)o3)c(=O)oc2cc1O | 102% (active) | –
Cc1cccc(OC(C)C(=O)N2CCc3ccccc3C2)c1 (stereo not drawn) | -5.4% (inactive) | –
Cc1cccc(CCNS(=O)(=O)c2ccc3c(c2)NC(=O)CO3)c1 | 0.4% (inactive) | –
CSc1ncc(C(=O)NCCCc2ccccc2)c(C)n1 | -4.6% (inactive) | –
Cc1ccc(Cc2cnc(N)s2)o1 | 47.2% (active) | 56.6
O=Cc1cn(-c2ccccc2)nc1-c1ccccn1 | -6.6% (inactive) | –
Cc1cc2c(=O)n(CC(=O)NCC(=O)Nc3ccc(C(C)C)cc3)cnc2s1 | 9.1% (inactive) | –
COc1cc(CC(=O)NCc2cccs2)cc(OC)c1OC | -5.2% (inactive) | –
CCc1ccc(OCC2c3cc(OC)c(OC)cc3CCN2C(C)=O)cc1 (stereo not drawn) | 6.8% (inactive) | –
Cc1ccc(-n2c(C)cc(/C=N/Nc3ccc([N+](=O)[O-])cn3)c2C)c(C)c1 | 10.5% (inactive) | –
O=C(NC1CC1)C(Cc1ccccc1)NS(=O)(=O)c1ccccc1F (stereo not drawn) | -3.9% (inactive) | –
Cc1cc(OC(=O)c2c(Cl)cccc2Cl)nc(C)n1 | 8.5% (inactive) | –
Cc1ccc(-c2nn(-c3ccccc3)cc2/C=C2\SC(=S)N(CCCCCC(=O)O)C2=O)o1 | 35.4% (active) | 54.4
O=C(OCc1cc2ccccc2[nH]c1=O)c1cccnc1 | -2.2% (inactive) | –
